Screening results from PubChem BioAssay.
The list is not random: actives were taken first. Their share in the collection is about 2.2%.
NFkB transloc inh – inhibitors of IL-1B driven NFkB p65 nuclear import, primary screen, imaging, HUVEC, IL-1B stimulus, high-content imaging. 0.43% of 94,000 active. HUVEC IL-1B NFkB p65 nuclear translocation imaging. inhibition, % at 2 µM;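 active means inhibition above about 30% together with a positive call from visual inspection of the well image, limit read from the data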;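 further: nuclear over cytoplasmic p65 intensity ratio measured by imaging; 0% = IL-1B stimulated DMSO wells and 100% = unstimulated DMSO wells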
NFkB transloc pot – enhancers of NFkB p65 translocation in HUVEC – imaging, IL-1B stimulus, high-content imaging, primary screen; HUVEC IL-1B NFkB p65 nuclear translocation imaging; activation, % at 2 µM; 0.3% of 94,000 active; AID 819, 2007;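 active means activation above 40%, about the mean plus 3 SD, also judged a hit on visual image review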;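 further: percent activation is computed from the nuclear over cytoplasmic p65 intensity ratio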
HUVEC tox IL1B – cytotoxicity in IL-1B stimulated HUVEC, primary screen, cytotoxicity control for IL-1B NFkB translocation project, imaging, Hoechst nuclear count, IL-1B stimulus; cell count reduction, % at 2 µM; 0.41% of 94,000 active; AID 845, 2007; HUVEC cell count loss;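 active means cell count reduction more than 3 SD above the screen-wide mean, cut at about 70% in these data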;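 further: normalized per plate to untreated control cells as the no-loss baseline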
PLK1 inh – human PLK1 kinase inhibitors, primary screen, biochemical, TR-FRET; AID 619, 2007; recombinant PLK1 kinase, TR-FRET peptide phosphorylation; Serine/threonine-protein kinase PLK1 (Homo sapiens), P53350; 0.53% of 97,000 active; inhibition, % at 10 µM;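 active means inhibition of 50% or more in the single-concentration screen; inactive means inhibition below 50%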;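 further: 0% = DMSO max control and 100% = H-89 dihydrochloride min control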
Target sequence (P53350 whole entry, looked up): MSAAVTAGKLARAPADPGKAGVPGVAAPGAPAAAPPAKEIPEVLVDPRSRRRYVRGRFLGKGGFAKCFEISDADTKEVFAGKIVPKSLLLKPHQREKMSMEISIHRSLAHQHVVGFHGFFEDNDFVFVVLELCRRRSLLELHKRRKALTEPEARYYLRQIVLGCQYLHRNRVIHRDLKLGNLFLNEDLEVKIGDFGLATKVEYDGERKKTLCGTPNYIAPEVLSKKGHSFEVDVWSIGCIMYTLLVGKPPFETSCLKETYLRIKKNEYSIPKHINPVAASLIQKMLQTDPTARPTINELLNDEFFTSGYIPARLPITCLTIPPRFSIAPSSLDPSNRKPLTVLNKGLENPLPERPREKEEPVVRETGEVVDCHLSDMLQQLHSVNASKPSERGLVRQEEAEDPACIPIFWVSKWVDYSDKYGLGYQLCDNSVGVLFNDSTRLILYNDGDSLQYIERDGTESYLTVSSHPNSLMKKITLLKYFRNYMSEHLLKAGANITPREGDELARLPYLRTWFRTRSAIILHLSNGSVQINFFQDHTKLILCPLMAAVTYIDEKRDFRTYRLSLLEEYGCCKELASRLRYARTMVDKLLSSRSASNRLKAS
Pyk2 oligo antag – antagonists of Pyk2 self-association, primary screen, Q293 cells, FERM NanoBiT luminescence, HTS | 0.83% of 99,000 active | Protein-tyrosine kinase 2-beta (Homo sapiens), Q14289 | AID 1347419, 2020 | hits give low values | z-score (the deposit names both 25 µM and 10 µM);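 active means Z-score of -3 or lower, scaled per plate to the spread of control and sample wells; inactive means z-score above -3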;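 further: negative z-score means lost luminescence so less FERM oligomerization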
PLK1 PBD inh – Plk1 polo box domain binding inhibitors, primary screen, biochemical, fluorescence polarization; Serine/threonine-protein kinase PLK1 (Homo sapiens), P53350; Plk1 PBD phosphopeptide binding; inhibition, %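 (tested at about 20 µM)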; 0.13% of 97,000 active; in the data active means inhibition above about 34%, passing the limit was not always enough
Starred values were filed as active, the others as inactive; x = no result shown.

SMILES | NFkB transloc inh | NFkB transloc pot | HUVEC tox IL1B | PLK1 inh | Pyk2 oligo antag | PLK1 PBD inh
O=C(COC(=O)CCC(=O)c1cccs1)Nc1cc(S(=O)(=O)N2CCOCC2)ccc1Cl | 1 | -1 | -5 | -10 | 0.39 | -36
COc1cc(OC)cc(C(=O)NN2CCCCC2)c1 | 56* | -56 | -4 | -6 | -0.28 | -1
Cc1ccc(S(=O)(=O)N2CCSC2C(=O)O)cc1 (configuration not stated) | 7 | -7 | 75* | 1 | 0.44 | -13
CC(C)c1ccc(CC(C)C2C3=C(CCCC3=O)OC3=C2C(=O)CCC3)cc1 (configuration not stated) | -6 | 6 | 2 | -13 | -4.2* | 0
CC(NC(=O)Nc1ccc(O)cc1)(C(F)(F)F)C(F)(F)F | 6 | -6 | -24 | -10 | 1.4 | 7
CN1CCN(c2nc(-c3ccncc3)nc3ccccc23)CC1 | 11 | -11 | 2 | 53* | 0.31 | 17
CCCc1cc2c(c(NC(C)=O)n1)c(=O)oc1ccccc12 | 19 | -19 | 78* | 19 | 0.29 | 1
CC(=O)Nc1nc(C)c(C(C)=O)s1 | -25 | 25 | -19 | 3 | -0.41 | 24
CCOc1ccccc1N(CC(=O)N1CCCCCC1)S(C)(=O)=O | -10 | 10 | -23 | -4 | -0.92 | 0
CC(Oc1ccc(F)cc1)C(=O)Nc1sc2c(c1C(=O)NCc1cccnc1)CCCC2 (configuration not stated) | x | x | x | -7 | -3.1* | 3
CN(C)C(=O)Cn1c(SCC(=O)NC2CCCCC2)nc2ccccc21 | 2 | -3 | -13 | -4 | 0.08 | 11
O=c1c2ccccc2nc(SCc2cn3ccsc3n2)n1-c1ccc(F)cc1 | -18 | 18 | -10 | -9 | -3.3* | 10
CNC(=O)NC1CCCc2ccccc21 (configuration not stated) | -17 | 17 | -2 | -12 | 1.1 | 4
COc1ccc2nc(SCC(=O)Nc3ccc(S(=O)(=O)Nc4nccc(C)n4)cc3)[nH]c2c1 | -7 | 7 | 10 | -11 | 0.11 | -12
COC(=O)c1cn(NC(=O)c2cccc(OC)c2)c(=O)c2ccccc12 | 14 | -14 | -7 | -12 | -1.2 | 8
O=C(NCC1OCCc2ccccc21)c1ccco1 (configuration not stated) | -53 | 53* | -2 | -6 | 2.7 | 26
O=C(NC1CC1)C1CC(=O)N(C2CCCCC2)C1 (configuration not stated) | -121 | 121* | 5 | -10 | 2 | -16
Nc1nc(CSc2nnnn2-c2ccccc2)nc(N2CCCc3ccccc32)n1 | 5 | -5 | -12 | -16 | -4* | 3
CCC(C)NS(=O)(=O)c1ccc(OCC(=O)NCc2cccnc2)cc1 (configuration not stated) | 98* | -98 | 80* | -3 | 0.48 | -17
CCOc1ccc(NC(=O)c2cccc3c2C(=O)N(CCOC)C3)cc1 | 10 | -10 | -19 | -7 | -1.8 | -12
COC(=O)c1ccc(COC(=O)c2ccc(-n3cnnn3)cc2)o1 | -20 | 20 | -4 | -13 | 1.9 | -7
c1ccc(-c2cc3n(c2)CCc2ccccc2-3)cc1 | 2 | -2 | 7 | -7 | -0.5 | 19
CC(=O)Nc1nonc1NC(C)=O | 1 | -1 | 8 | -4 | 1.1 | -32
CCN=c1scc(-c2ccco2)n1/N=C/c1ccc(O)cc1 | -16 | 16 | 1 | -12 | 0.54 | -4
COC(=O)C1=CN(C(C)C)C=C(C(=O)OC)C1c1cc(Br)c(OC)c(OC)c1 | x | x | x | -8 | -3.6* | -19
SMILES | NFkB transloc inh | NFkB transloc pot | HUVEC tox IL1B | PLK1 inh | Pyk2 oligo antag | PLK1 PBD inh
O=C(c1cc2ccccn2n1)N1CCN(Cc2ccccc2)CC1 | -2 | 2 | -5 | 54* | x | -7
Cc1cc(C(F)(F)F)c2c(N)c(C(=O)Nc3cc(C)on3)sc2n1 | -10 | 10 | 6 | -6 | -0.06 | 4
O=C(OCC1CC(c2ccccc2)=NO1)c1ccc(Cl)cc1 (configuration not stated) | -50 | 50* | 18 | -11 | 0.46 | -21
Cc1ccc(Nc2nnc(SCC(=O)Nc3ccc(S(=O)(=O)N4CCOCC4)cc3)s2)cc1 | 34* | -34 | 84* | -7 | -2.7 | 8
O=C(O)C1C2C=CC(O2)C1C(=O)Nc1ccc(S(=O)(=O)N2CCc3ccccc32)cc1 (configuration not stated) | 49* | -49 | 3 | -5 | 0.23 | -12
CCn1cc(C(=O)N2CCCC2)c(=O)c2cc(S(=O)(=O)N(C)C)ccc21 | -8 | 8 | -37 | -5 | x | -4
Cc1ccc(NC(=O)C2(c3ccccc3)CC2(Cl)Cl)cc1C (configuration not stated) | -3 | 3 | 14 | -3 | -3.2* | -2
CCn1c(SCC(=O)N(C(C)C)C(C)C)nnc1-c1cc2ccccc2cc1O | -60 | 60* | 6 | -6 | -0.92 | -1
CNC(=O)CN(c1ccc(F)cc1)S(=O)(=O)c1cc(C)ccc1OC | -4 | 4 | 5 | -1 | -0.6 | 16
COc1cc(OC)cc(-c2nn[nH]n2)c1 | x | x | x | x | 0.12 | x
Cc1ccc(C2c3c(-c4ccccc4O)n[nH]c3C(=O)N2Cc2ccncc2)cc1 (configuration not stated) | -32 | 32 | -17 | -7 | -2.4 | -7
Cc1ccccc1C(=O)/C=C1/c2ccccc2CC(C)(C)N1C | -10 | 10 | -39 | -6 | -0.38 | -13
COc1ccc(Cn2nnnc2C(c2cccs2)N2CCN(c3ccccc3)CC2)cc1 (configuration not stated) | 0 | 0 | 7 | -2 | -1.9 | -6
Cc1cc(C)c(O)c(-c2cc(C(=O)Nc3ccc(S(=O)(=O)N4CCOCC4)cc3)[nH]n2)c1 | -7 | 7 | 1 | -11 | -3.2* | -21
CCOc1ccc(/C=C/[N+](=O)[O-])c2ccccc12 | 61* | -61 | -54 | -11 | 0.5 | -14
Cc1cc2c3c(c1)C1(SCC(=O)N1c1ccc(F)cc1)C(=O)N3C(C)(C)CC2C (configuration not stated) | 34* | -34 | -12 | -7 | -1.9 | -2
Cc1[nH]nc2c1C1(CCOCC1)C(C#N)=C(N)O2 | 12 | -12 | -19 | 29 | -0.01 | -12
C=CCNCc1cccn1-c1sc2c(c1C#N)CCCC2 | 31* | -31 | 8 | -7 | -0.12 | 22
